25 compounds from PubChem BioAssay (Tox21) can be followed below.

Test [1] in a line: qHTS assay to identify small molecule antagonists of the estrogen receptor alpha (ER-alpha) signaling pathway using the BG1 cell line in the presence of 0.1 nM 17-beta-estradiol - cell viability counter screen (AID 1259241). Note: nearly all actives have a fitted effect of over 40% in size. Note: potency is the fitted concentration of half-maximal effect. In short, it runs like this:
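VM7Luc4E2 cells (endogenous ER-alpha, 4×ERE-luciferase), hormone-starved 5 days in charcoal-stripped FBS, were treated with compounds plus 0.1 nM 17beta-estradiol for 22 hr at 37C; viability read in same wells as CellTiter-Fluor live-cell protease fluorescence.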
For orientation: In qHTS, concentration-response curves come from the screen itself.

Test [2] is described as follows: qHTS assay to identify small molecule antagonists of the androgen receptor (AR) signaling pathway using the MDA cell line in the presence of 0.5 nM R1881 - cell viability counter screen (AID 1259242). Note: nearly all actives have a fitted effect of over 45% in size. Note: potency is the fitted concentration of half-maximal effect. In short, it runs like this: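 Counter screen for cytotoxicity run in the same wells as the AR antagonist reporter screen: MDA-kb2 cells were treated 16 hr with test compounds and 0.5 nM R1881, then live-cell protease activity was measured by fluorescence.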

Test [3] addresses Androgen receptor (Homo sapiens) (UniProt P10275). Kind of test: qHTS assay to identify small molecule antagonists of the androgen receptor (AR) signaling pathway using the MDA cell line in the presence of 0.5 nM R1881 (AID 1259243). Note: nearly all actives have a fitted effect of over 50% in size. Note: potency is the fitted concentration of half-maximal effect. Summed up:
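Luciferase luminescence is the read-out: compounds are tested for suppressing 0.5 nM R1881-driven MMTV reporter activity in MDA-kb2 cells after 16 hr at 37C.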

In test [4] the target is Estrogen receptor (Homo sapiens) (UniProt P03372). Kind of test: qHTS assay to identify small molecule antagonists of the estrogen receptor alpha (ER-alpha) signaling pathway using the BG1 cell line in the presence of 0.1 nM 17-beta-estradiol (AID 1259244). Note: nearly all actives have a fitted effect of over 50% in size. Note: potency is the fitted concentration of half-maximal effect. Summed up: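 Cells: VM7Luc4E2, endogenous ER-alpha, 4x ERE-luc stable. Pre-culture 5 d, phenol red-free, charcoal-stripped FBS. Plated 24 h, compound + E2 0.1 nM final, 22 h 37C/5% CO2. Readout ONE-Glo luminescence.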
Chain of Estrogen receptor (Homo sapiens) (P03372 whole entry, looked up): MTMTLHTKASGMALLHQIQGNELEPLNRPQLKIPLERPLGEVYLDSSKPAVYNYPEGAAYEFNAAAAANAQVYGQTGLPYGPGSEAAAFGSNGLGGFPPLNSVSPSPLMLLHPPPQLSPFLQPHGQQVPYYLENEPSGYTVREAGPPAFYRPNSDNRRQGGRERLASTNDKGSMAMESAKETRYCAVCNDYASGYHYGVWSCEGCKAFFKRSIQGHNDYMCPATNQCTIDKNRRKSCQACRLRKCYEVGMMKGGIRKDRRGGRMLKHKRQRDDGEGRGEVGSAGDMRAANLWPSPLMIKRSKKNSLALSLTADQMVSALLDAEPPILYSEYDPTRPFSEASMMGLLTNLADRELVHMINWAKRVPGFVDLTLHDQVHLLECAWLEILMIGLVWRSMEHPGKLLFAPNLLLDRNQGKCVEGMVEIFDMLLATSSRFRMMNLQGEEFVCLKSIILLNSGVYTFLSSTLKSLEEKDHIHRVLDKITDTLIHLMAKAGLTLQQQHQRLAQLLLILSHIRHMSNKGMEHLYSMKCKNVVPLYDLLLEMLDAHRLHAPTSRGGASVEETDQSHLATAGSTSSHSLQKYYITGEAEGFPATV

Test [5] in a line: qHTS assay to identify small molecule phospholipidosis (PLD) inducers (AID 1259344; active = well fitted curve in the direction sought with a large enough effect; an effect the other way counts as inactive or inconclusive). Summed up: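 Fluorescent phospholipid staining (LipidTOX Red) measured by automated microscopy in fixed HepG2 cells after 24 h treatment; nuclei counterstained with Hoechst 33342; amiodarone as reference inducer.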
The nature of test [6]: qHTS assay to identify small molecule HDAC inhibitors (AID 1259364). Note: nearly all actives have a fitted effect of over 45% in size. Note: potency is the fitted concentration of half-maximal effect. Summed up:
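Luminescence from a cell-permeant luminogenic class I/II HDAC substrate reports endogenous deacetylase activity in intact HCT-116 cells treated with compounds for 2 h.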

Test [7] can be described thus: qHTS assay to identify small molecule HDAC inhibitors - cell viability counter screen (AID 1259365). Note: series mostly up to about 92 µM; nearly all actives have a fitted effect of over 50% in size. In short, it runs like this:
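Wild-type HCT-116 cells were seeded at 1,500 per well, incubated overnight at 37 C, then exposed to compounds in DMSO for 2hr. Viability was read by CellTiter-Glo luminescence after 30min at room temperature.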

A short description of test [8]: qHTS assay to identify small molecule agonists of the sonic hedgehog signaling (Shh) pathway - cell viability counter screen (AID 1259366). Note: nearly all actives have a fitted effect of over 50% in size. Note: potency is the fitted concentration of half-maximal effect. In short, it runs like this: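 NIH/3T3-derived 3T3 Gli1-Luc cells (stable Gli1-responsive firefly luciferase reporter) were seeded, rested 4 hr at 37 C/5% CO2, then exposed to compounds in DMSO for 24 hr; viability was read by CellTiter-Fluor fluorescence in the same wells.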

Test [9] in a line: qHTS assay to identify small molecule antagonists of the sonic hedgehog signaling (Shh) pathway - cell viability counter screen (AID 1259367). Note: nearly all actives have a fitted effect of over 55% in size. Note: potency is the fitted concentration of half-maximal effect. Summed up: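 Using CellTiter-Fluor, viability of Gli1-Luc reporter 3T3 cells is read by fluorescence in the wells used for the Shh luciferase assay. Treatment lasts 23 hr with conditioned medium, then reagent 1 hr at 37C.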
Test [10] in a line: qHTS assay to identify small molecule agonists of the sonic hedgehog signaling (Shh) pathway (AID 1259368; calls by dose curve; note: series mostly up to about 92 µM; nearly all actives have a fitted effect of over 15% in size). Summed up: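 3T3Gli1-Luc (NIH/3T3 clone, stable Gli1-Luc); 4 hr pre-incubation, then cpd in DMSO 24 hr, 37 C/5% CO2; luciferase reagent 30 min RT; luminescence.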

SMILES strings stand for the structures. Values joined by “and” are separate entries in the source; they are usually repeats but may differ in a detail not shown here. Equal values may be shown once. Inconclusive results are not listed. Where a structure was tested more than once in an assay, its records may differ in their call. Active and inactive are the calls of the source. Unless noted, calls come from the whole dose curve; as a rule, active = well fitted curve in the direction sought with a large enough effect in the repeat runs; inconclusive = weak or mixed curves; inactive = no such curve, though single readings can be large; an effect the other way counts as inactive or inconclusive.

Chain of Androgen receptor (Homo sapiens) (P10275 whole entry, looked up): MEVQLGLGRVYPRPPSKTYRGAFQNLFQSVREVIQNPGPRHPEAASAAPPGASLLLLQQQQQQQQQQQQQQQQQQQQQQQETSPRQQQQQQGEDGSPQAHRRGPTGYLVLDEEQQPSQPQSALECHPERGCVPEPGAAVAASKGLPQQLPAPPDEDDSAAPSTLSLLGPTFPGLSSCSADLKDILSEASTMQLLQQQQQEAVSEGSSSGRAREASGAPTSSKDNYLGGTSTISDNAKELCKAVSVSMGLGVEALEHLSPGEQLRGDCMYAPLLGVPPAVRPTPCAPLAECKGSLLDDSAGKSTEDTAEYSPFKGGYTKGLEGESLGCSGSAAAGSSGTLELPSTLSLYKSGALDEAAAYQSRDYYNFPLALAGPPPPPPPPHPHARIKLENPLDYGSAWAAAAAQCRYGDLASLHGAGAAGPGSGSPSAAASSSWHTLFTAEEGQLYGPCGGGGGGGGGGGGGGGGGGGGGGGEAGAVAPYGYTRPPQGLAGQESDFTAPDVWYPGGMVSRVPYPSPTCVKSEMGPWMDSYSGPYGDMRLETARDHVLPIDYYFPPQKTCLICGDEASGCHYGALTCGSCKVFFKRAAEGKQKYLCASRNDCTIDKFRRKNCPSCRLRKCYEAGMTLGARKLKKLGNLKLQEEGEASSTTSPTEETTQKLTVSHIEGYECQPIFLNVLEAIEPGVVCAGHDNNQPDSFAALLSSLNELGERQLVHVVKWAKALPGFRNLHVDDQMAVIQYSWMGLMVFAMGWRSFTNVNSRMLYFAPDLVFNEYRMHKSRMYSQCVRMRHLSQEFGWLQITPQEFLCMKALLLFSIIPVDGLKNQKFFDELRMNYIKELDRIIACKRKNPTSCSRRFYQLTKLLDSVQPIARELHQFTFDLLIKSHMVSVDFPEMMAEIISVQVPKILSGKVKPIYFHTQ

For the compound `O=C(O)c1nn(Cc2ccc(Cl)cc2Cl)c2ccccc12`, the Potency entry in test [1], in test [2], in test [3], in [4], in test [6] and in test [7] was “inactive” each time. Further, the Potency entry in [8], in test [9] and in test [10] was “inactive” throughout. In [5], the outcome was inactive.
Consider `Clc1cccc(C(Cl)(Cl)Cl)n1`, for which the Potency result in test [1], in [2], in test [3], in test [4], in test [6] and in [8] was “inactive” throughout. The Potency result in [9] and in [10] was “inactive” in each case.
As for `CNC(=S)S`, the Potency result in test [1], in test [2], in test [4], in test [6], in [7] and in test [8] was “inactive” in each case. Besides, the Potency entry in [9] and in [10] was “inactive” throughout.
For the compound `Cc1ccc(N=CN(C)C=Nc2ccc(C)cc2C)c(C)c1`, the Potency entry in [1], in test [2], in [4], in test [6], in test [7] and in test [8] was “inactive” throughout. Further, the Potency result in test [9] and in [10] was “inactive” in each case. Also, the compound was called inactive in [5].
Turning to `CCCCOC(=O)COC(=O)c1ccccc1C(=O)OCCCC`, the Potency entry in test [1], in test [2], in [4], in test [6], in [7] and in test [8] was “inactive” each time. Besides, the Potency entry in [9] and in [10] was “inactive” throughout.
Regarding `Nc1ccc2ccccc2c1`, the Potency entry in test [1], in test [2], in test [4], in [6], in test [7] and in [8] was “inactive” in each case. Further, the Potency entry in [9] and in test [10] was “inactive” each time.
Regarding `CC[n+]1c(-c2ccccc2)c2cc(N)ccc2c2ccc(N)cc21`, the Potency was 30.5 µM (active) in test [1]; 24.2 µM (active) and 13.3 µM (active) in test [2]; 27.2 µM (active) and 21.1 µM (active) in test [4]; 54.2 µM (active) and inactive in test [8]; 48.3 µM (active) and inactive in test [9]. In addition, in [5], the call was inactive. Besides, the Potency entry in [6] and in test [10] was “inactive” each time.
Regarding `C[N+](C)(C)CC(=O)O`, the Potency result in test [1], in test [2], in [4], in [6], in [7] and in test [8] was “inactive” throughout. The Potency entry in test [9] and in [10] was “inactive” each time. Besides, the compound was classed as inactive in test [5].
For the compound `O=NN1CCOCC1`, the Potency entry in [1], in test [2], in [4], in test [6], in test [7] and in test [8] was “inactive” in each case. In addition, the Potency result in test [9] and in [10] was “inactive” each time.
Turning to `ClC(Cl)(Cl)c1ccccc1`, the Potency result in [1], in [2], in [4], in test [6], in test [7] and in test [8] was “inactive” each time. Further, the Potency entry in test [9] and in test [10] was “inactive” in each case.
On to `Clc1ccccc1-c1nnc(-c2ccccc2Cl)nn1`, for which the Potency entry in test [1], in test [2], in [4], in [7], in test [8] and in test [9] was “inactive” throughout. The Potency in test [6] was 9.6 µM (active) and 4.31 µM (active).
On to `C[N+](C)(C)C`, for which the Potency result in [1], in test [2], in test [4], in test [6], in [7] and in test [8] was “inactive” each time. For the same compound, the Potency result in [9] and in [10] was “inactive” in each case.
For the compound `Oc1ccc(Cl)cc1Cc1ccccc1`, the Potency entry in test [1], in test [2], in test [6], in test [7], in test [9] and in test [10] was “inactive” throughout. In addition, the Potency in test [3] was 12.2 µM (active) and 4.38 µM (active); in [8] it was 55.1 µM (active) and inactive. Moreover, the call in test [5] was inactive.
On to `Oc1ccc(Cl)cc1Cl`, for which the Potency result in test [1], in test [2], in [4], in test [6], in test [8] and in test [9] was “inactive” throughout. For the same compound, the Potency entry in [10] is “inactive”.
Regarding `O=C(O)CF`, the Potency entry in test [1], in test [2], in [4], in [6], in test [8] and in test [9] was “inactive” throughout. Besides, the Potency result in [10] is “inactive”.
For the compound `CCOP(=O)(O)OCC` (tested in a mixture with another compound), the Potency entry in test [1], in test [6], in test [7] and in test [10] was “inactive” throughout. Also, the Potency entry in [2] was “inactive and 54 µM (active)”; in test [8], “inactive and 48.2 µM (active)”; in test [9], “inactive and 42.9 µM (active)”.
Consider `CCN(CC)C(=O)C(C)Oc1cccc2ccccc12` (stereo not drawn), for which the Potency entry in [1], in test [2], in test [6], in [8], in test [9] and in [10] was “inactive” throughout. In addition, in [4], the Potency was 61.1 µM (active).
As to `COP(=S)(OC)Oc1ccc(Sc2ccc(OP(=S)(OC)OC)cc2)cc1`, the Potency entry in test [1], in [6], in [8], in [9] and in [10] was “inactive” in each case. Moreover, the Potency in test [3] is 61.1 µM (active) and inactive; in test [4] it was 61.1 µM (active) and inactive. In addition, in test [5], the compound was classed as inactive.
In the case of `CC1=C(C(=O)Nc2ccccc2)SCCO1`, the Potency entry in test [1], in [3], in test [4], in [8], in test [9] and in test [10] was “inactive” throughout. Besides, the Potency in [6] is 24.7 µM (active) and 27.3 µM (active).
For `[CH3][Sn]([Cl])([Cl])[Cl]`, the Potency result in test [1], in [2], in [6], in test [7], in test [8] and in test [9] was “inactive” throughout. In addition, the Potency entry in [10] was “inactive”.
Regarding `CC(C)COC(=O)c1ccccc1C(=O)OCC(C)C`, the Potency result in test [1], in test [2], in test [4], in test [6], in test [8] and in test [9] was “inactive” in each case. Also, the Potency result in [10] is “inactive”.
Regarding `CN(C)P(=O)(N(C)C)N(C)C`, the Potency result in test [1], in test [2], in test [4], in [6], in test [8] and in test [9] was “inactive” throughout. Further, in test [10], the Potency entry is “inactive”.
Turning to `CCCCCCCCCC(CC)c1ccc(S(=O)(=O)O)cc1` (stereo not drawn), the Potency result in test [1], in test [2], in [6], in test [8], in test [9] and in [10] was “inactive” in each case. The result in test [5] was inactive.
In the case of `CCC/C=N/O`, the Potency result in [1], in test [2], in [4], in [6], in test [8] and in [9] was “inactive” throughout. In addition, in [10], the Potency entry was “inactive”.
Consider `N#CC(c1ccccc1)c1ccccc1`, for which the Potency entry in [1], in test [2], in test [6], in test [7], in test [8] and in [9] was “inactive” throughout. Besides, in [10], the Potency result is “inactive”.
